# Screening results deposited in PubChem by several laboratories.
# Rows were chosen to be rich in hits. Some 1.3% of all compounds tested hit in one or more screens of this group.
# Bcl-xL primary: blocks human Bcl-xL binding to Bim BH3 peptide | AID 2129 | inhibition, % at 10.9 µM | GST-Bcl-xL / FITC-Bim BH3 peptide fluorescence polarization | Q07817 | 320,000 compounds, 0.7% hits;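 active = inhibition above the mean of all tested compounds plus 3 SD, cutoff set per campaign, cut at about 30% in these data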;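 note: inhibitors lower millipolarization by displacing the labeled peptide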
# Target sequence (Q07817 whole entry, looked up): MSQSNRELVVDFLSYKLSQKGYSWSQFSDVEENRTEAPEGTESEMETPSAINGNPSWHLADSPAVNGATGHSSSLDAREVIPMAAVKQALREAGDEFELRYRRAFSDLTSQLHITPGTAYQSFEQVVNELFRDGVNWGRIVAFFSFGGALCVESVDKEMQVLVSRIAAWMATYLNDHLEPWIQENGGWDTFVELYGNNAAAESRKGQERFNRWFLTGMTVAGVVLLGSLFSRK
# GLD-1 RNA inh: GLD-1-TGE RNA interaction inhibition (C. elegans); AID 2280; 320,000 compounds, 0.44% hits; inhibition, % at 5.96 µM; purified GLD-1 + fluorescein TGE RNA, fluorescence polarization;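 active = percent inhibition above a per-plate cutoff, the plate mean of test compounds plus 3 SD, cut at about 30% in these data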
# E coli Lon inh: E. coli protease La inhibition; P0A9M0; purified E. coli Lon protease, fluorescence polarization; inhibition, % at 7.94 µM; 360,000 compounds, 0.42% hits; in the data active = inhibition above about 13%, passing the limit was not always enough
# EBV gp42 inh: inhibitors of Epstein-Barr virus glycoprotein 42; Q1HVG2; Fluorescence polarization binding assay, mP read-out; inhibition, % (tested at 21.74 µM); 220,000 compounds, 0.42% hits; AID 1085; in the data active = inhibition above about 50%
# Target sequence (Q1HVG2 whole entry, looked up): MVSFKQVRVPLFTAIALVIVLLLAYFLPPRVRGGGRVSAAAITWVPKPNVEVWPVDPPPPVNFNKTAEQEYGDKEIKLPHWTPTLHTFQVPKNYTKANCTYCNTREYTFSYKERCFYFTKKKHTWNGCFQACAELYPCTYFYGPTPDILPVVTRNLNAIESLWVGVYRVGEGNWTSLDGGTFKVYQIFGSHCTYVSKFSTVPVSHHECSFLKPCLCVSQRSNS
# MEX-5 binding: C. elegans MEX-5 TCR-2 RNA binding activity. MEX-5/FITC-TCR2 RNA binding, fluorescence polarization; stronger effect = lower value. 300,000 compounds, 0.38% hits. AID 1832. Q9XUB2. activity score (negative = inhibition of binding), % at 10 µM;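 active = inhibition past about -25% in most replicates, and total fluorescence under double the plate's negative control median, limit read from the data; inconclusive = replicates evenly split on the limit, or fluorescence at least double controls; inactive = too little inhibition in most replicates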
# eLon confirm: confirmation of E. coli Lon protease inhibitors | shares compounds with E coli Lon inh | purified E. coli Lon, fluorescence polarization | inhibition, % at 7.94 µM | 1,400 compounds, 31% hits; in the data active = inhibition above about 16%
# A number is an active result; - = inactive; ? = inconclusive; . = no result given; + = active, no number.
SMILES,Bcl-xL primary,GLD-1 RNA inh,E coli Lon inh,EBV gp42 inh,MEX-5 binding,eLon confirm
COc1ccc2nc(NC(=O)Cn3cnc4ccccc4c3=O)sc2c1,-,-,-,-,-,.
Cc1ccc2c(=O)n3c(nc2c1)C(C)NC(=O)c1cccnc1-3 (stereo unspecified),.,.,-,.,.,.
CC(=O)c1ccc2c3c(cccc13)C(=O)N(c1c(C)nn(C)c1C)C2=O,-,-,-,-,.,.
Cc1c(C(=O)N2CCCCC2)oc2ccc(Br)cc12,-,-,-,.,-,.
O=C(NC1CCCCCC1)c1ccc(CS(=O)(=O)Cc2ccc(F)cc2)o1,-,-,-,.,-,.
O=C(c1cc2ccccc2o1)N1CCN(S(=O)(=O)c2ccccc2)CC1,.,.,19,.,.,-
C[C@@H](NC(=O)c1nc[nH]c1C(=O)NCc1ccccc1)c1ccccc1,-,-,-,.,.,.
O=C1CCNc2ccc(-c3ccccc3)cc21,-,-,73,+,-67,+
Cc1ccc(NC(=O)COc2ccccc2C(N)=O)cc1S(=O)(=O)N1CCCCCC1,-,-,22,.,.,-
COC/C=C/C1=CC2=CC(=O)C(C)(OC(=O)c3cnc4ccccc4n3)C(=O)C2=CN1CCOC (stereo unspecified),-,-,29,.,-,-
Cc1oc(C(=O)O)cc1COc1cccc2cccnc12,-,-,-,-,-,.
CCOc1ccc(NC(=O)C(C)C(Cc2ccc(C)cc2)C(=O)O)cc1 (stereo unspecified),-,-,-,.,-,.
CN(C)/C=C1\C=C2C(=O)c3ccccc3N2C1=O,109,91,93,-,.,-
CCC(C(=O)NC1CCCC1)N(Cc1ccco1)C(=O)CNS(=O)(=O)c1ccccc1 (stereo unspecified),-,-,17,.,-,-
NC(=O)C1=C[C@H](c2csc3ccccc23)C[C@H](OCCCCO)O1,-,-,-,-,-,.
CCOc1ccc(S(=O)(=O)N(CC)CC(=O)N2CCOCC2)cc1C,-,-,-,.,-,.
Cc1c(C(=O)N2CCN(S(=O)(=O)c3ccccc3)CC2)oc2ccc(Br)cc12,.,-,35,.,.,-
COc1cc(OC)cc(C(=O)OCc2cc3ccccc3[nH]c2=O)c1,-,-,23,-,-,-
CCN1CC=C2C(C1)C(c1ccc(Cl)s1)C(C#N)=C(N)C2(C#N)C#N (stereo unspecified),102,76,81,88,?,-
O=C(COC(=O)c1cc2ccccc2cc1O)NC1CCCCC1,.,-,26,.,.,-
CCCC(=Nc1ccccc1)C1=C(O)C(C(=O)OC)C(C)(C)CC1=O (stereo unspecified),-,-,-,-,-,.
COc1cccc(CNC(=O)CSc2nc(=O)n(Cc3ccncc3)c3c2CCC3)c1,-,-,-,.,-,.
O=C(COC(=O)c1cc(=O)[nH]c2ccccc12)NCCc1ccccc1,.,-,-,.,.,.
CC(C)c1[nH]nc2c1C1(CCN(Cc3ccccc3)CC1)C(C#N)=C(N)O2,104,57,30,-,-,-
C=CCOC(=O)C1=C[C@H](c2coc3ccccc3c2=O)C[C@H](OCCCCO)O1,-,-,-,.,-,.
SMILES,Bcl-xL primary,GLD-1 RNA inh,E coli Lon inh,EBV gp42 inh,MEX-5 binding,eLon confirm
CCCCn1c(N)c(N(CCOC)C(=O)c2ccc(-n3c(C)ccc3C)cc2)c(=O)[nH]c1=O,-,-,-,.,-,.
CC(=O)Nc1ccc(NC(=O)[C@H](C)NC(=O)c2ccco2)cc1,-,-,53,.,-,-
C=CCN1C(=O)c2cccc3c(N4CCCCC4)ccc(c23)C1=O,-,151,114,-,?,-
CCOC(=O)C1=C(N)Oc2cc(O)ccc2C1c1ccc(F)cc1F (stereo unspecified),-,-,34,.,-,-
COc1ccc2c(c1)O/C(=C\c1ccco1)C2=O,-,-,-,-,-,.
Cc1c(C(=O)NCc2ccc3c(c2)OCO3)cccc1[N+](=O)[O-],-,-,-,-,-,.
O=C(c1cc(COc2ccc(F)cc2F)on1)N1C[C@H]2CC[C@H]1C2,-,-,24,.,-,-
Nc1nc2cc(Cl)ccc2cc1C(=O)NCCCc1ccccc1,.,.,-,.,.,.
CC(C)NS(=O)(=O)c1ccc(CCC(=O)NCc2ccc3c(c2)OCO3)cc1,-,-,-,-,-,.
NC(=O)NC(CC(=O)NCc1ccc2c(c1)OCO2)c1ccccc1Cl (stereo unspecified),-,-,-,.,-,.
COc1cccc(/C=N/NC(=O)c2ccc(=O)n(C)c2)c1OC,-,-,22,-,-,-
COC(=O)c1ccsc1NC(=O)CSc1nnnn1-c1ccccc1SC,-,-,20,-,-,-
CCCN1C(=O)/C(=C/c2c(N3CCNC(=O)C3CC(=O)OC)nc3c(C)cccn3c2=O)SC1=S (stereo unspecified),.,.,.,-,.,.
Cn1nc(-c2ccccc2)cc1NS(=O)(=O)c1ccccc1,-,-,-,-,-,.
O=C1c2cccc3c(N4CCCCC4)ccc(c23)C(=O)N1CCO,49,-,126,-,-26,-
O=C(Oc1ccc2c3c(c(=O)oc2c1)CCCC3)c1cccs1,-,-,18,-,-,25
CCN(CC)S(=O)(=O)c1ccc(C)c(NC(=O)COC(=O)C=C(C)C)c1,-,-,-,-,-,.
O=C1CC(C(=O)Nc2ccccc2C(=O)O)C(c2ccccc2)O1 (stereo unspecified),-,-,19,-,-,-
O=C(N/N=C/c1ccccc1)C(=O)N/N=C/c1ccccc1,-,-,20,.,-,-
COC(=O)c1ccccc1NC(=O)N[C@@H](C)C(=O)OC,-,-,16,-,-,-
Cc1cc(Cl)ccc1OC(C)C(=O)NN=C1CCCCCC1 (stereo unspecified),-,-,21,.,-,-
O=c1[nH]c(SCc2nc3c(cnn3-c3ccccc3)c(=O)[nH]2)nc2ccccc12,.,.,-,-,.,.
CC(=O)c1ccccc1OCC(=O)Nc1cccc(S(=O)(=O)N2CCCC2)c1,-,-,-,.,.,.
CCOC(=O)N1CCC(Nc2cc(C)nc3c(-c4ccccc4OC)c(C)nn23)CC1,-,-,-,-,-,.
Cn1c(-c2ccccc2)c(CCO)c2ccccc21,-,-,32,-,-,-
SMILES,Bcl-xL primary,GLD-1 RNA inh,E coli Lon inh,EBV gp42 inh,MEX-5 binding,eLon confirm
CC(C)S(=O)(=O)C/C(N)=N/OC(=O)c1cc(Cl)cc(Cl)c1,-,-,-,-,-,.
COc1ccccc1NC(=O)Nc1nc(CC(=O)NCc2ccc(F)cc2)cs1,-,-,-,.,-,.
O=C1[C@H]2[C@@H](c3ccccc3)N[C@]3(CCCN(Cc4ccco4)C3=O)[C@H]2C(=O)N1Cc1ccccc1,.,.,96,.,.,-
CCOc1ccccc1OCC(=O)Nc1cccc(S(=O)(=O)N2CCCCCC2)c1,-,-,60,.,-,-
CCN(CC)S(=O)(=O)c1ccc(N2CCOCC2)c(NC(=O)c2cc3ccccc3o2)c1,.,.,30,.,.,-
Cc1ccccc1Nc1nc(N)[nH]c(=O)c1N=O,.,.,26,.,.,-
Cc1ccccc1OCCOC(=O)c1cc(S(=O)(=O)N2CCCCC2)ccc1N1CCOCC1,-,-,-,.,.,.
Cc1ccccc1NC(=O)Cc1nc(COC(=O)CCc2ccccc2)cs1,-,-,-,.,.,.
CSCCC(NC(=O)c1ccco1)C(=O)N1CCCCCCC1 (stereo unspecified),-,-,21,.,-,-
